The values that follow come from PubChem BioAssay AID1259415 (National Center for Advancing Translational Sciences (NCATS), 2018).

The campaign covered roughly 410,000 compounds. About 18,000 (4.4%) were called active. About 7% were inconclusive and are not listed. What follows is part of a selection rich in actives, with near analogues and random picks from the rest. Unmarked numbers belong to inactive results. No stated cut-off is given here; in the data, active means activity change below about -60%; inconclusive means no clear call, values can overlap the other calls; inactive means above about -39%.
On the % scale 0 is the no-effect control and ±100 the full control effect.

This test is described as follows: qHTS Assay for inhibitors of the human cytomegalovirus (HCMV). Particulars: HFF cells, HCMV-luciferase reporter, 72 h; at 57.5 µM; active compounds read low. The source says:
NCGC Assay Overview: Infection with human cytomegalovirus (HCMV) continues to pose significant threats for pregnant women and immunocompromised hosts. HCMV causes serious morbidity and mortality in transplant recipients, and congenital HCMV is the leading infectious cause of mental retardation and deafness in children. In the 1990s, the annual costs associated with the disease burden of congenital CMV were estimated at around $2 billion. A HCMV vaccine is not available yet and HCMV therapies result in intolerable side effects and emergence of drug resistant viruses. […] Towards this goal we have developed and characterized a luciferase HCMV reporter that was initially used in 96 well plates and then optimized to 1536-well plates for utilization in screening of the MLSMR collection, the NGCG diversity collection and the NCGC Pharmaceutical Collection of approved and investigational drugs.
NCGC Assay Protocol Summary:
This is a cell-based assay for HCMV inhibition in HFFs cells. The screening used 2 compound doses and the HCMV-luciferase at MOI of 1 PFU/cell. Cells were treated and infected with HCMV. At 72 h post infection cell lysates were collected and luciferase activity was determined using the Glomax-Multi + Detection System (Promega, Madison, WI). Data were normalized to the controls for basal activity (buffer only) and known HCMV inhibitors Salinmoycin.
1536-well assay protocol for the assay:
(1) Add 3 ul CMV/HFF cell culture. 1000 cells/well in DMEM nirmal media.
(2) Incubate 16 hr at 37C.
(3) Add 23 nl control compound, 10uM of Salinomycin.
(4) Add 23 nl compounds in DMSO solution.
(5) Add 3 ul CMV suspension. Final 1 puf/ul, Virus stock 2000pfu/ul
(6) Incubate 72 hrs at 37C.
(7) Add 4 ul OneGlo Luc Reagent.
(8) Incubate 5 min at room temperature.
(In general: In qHTS, concentration-response curves come from the screen itself.)
In the case of `CC(C)(C)OC(=O)N1CCC(c2c(C(=O)NCCc3ccsc3)cnn2-c2ccc(F)cc2F)CC1`, the activity change, negative = inhibition is 0%. The value for `C=C(C)C(=O)O[C@H]1C/C(C)=C\C(=O)/C=C(\C)[C@H](O)[C@@H]2OC(=O)C(=C)[C@@H]21` was -98.8% (active). As for `Cc1cccc(NC(=O)c2ccc3nc(C(C)C)oc3c2)c1C`, the figure is -5.74%; as for `COc1ccc(CNC(=O)CNC(=O)c2sc3ccccc3c2Cl)cc1OC`, -67.8% (active).

On to `CCOc1ccc(N2C(=O)CSC2=NC#N)cc1`, for which the activity change, negative = inhibition is -101% (active). For `CCSc1ccccc1C(=O)Nc1ccc2c(c1)OCO2`, the activity change, negative = inhibition was 8.91%. `CC(c1ccccc1)n1c(NCCCn2ccnc2)nc2c1c(=O)[nH]c(=O)n2C` (centres undefined): the activity change, negative = inhibition is 97.4%. Take `O=C(NCCCNC(=O)NC1CCCCC1)NC1CCCCC1`: the activity change, negative = inhibition is -14.1%. The value for `COc1ccc(NC(=O)C2(C)Cc3c(-c4cccc(NC(C)=O)c4)ccnc3O2)cc1` (centres undefined) was -77.2% (active); that for `CCOc1ccc2ccccc2c1/C=N/NC(=O)c1c(C)cc(C)[nH]c1=O` was -32.4%; that for `COc1cc(C(=O)N2CCN(c3ccc(Nc4ccc(C)cc4)nn3)CC2)cc(OC)c1OC` was 36.3%. Regarding `CC(C)CNC(=S)NNC(=O)c1ccccc1OC(F)F`, the activity change, negative = inhibition was 2.34%. The value for `CCCCN(CC)CCCNC(=O)c1nn(C)c2c1CS(=O)(=O)c1ccccc1-2` was -8.91%; that for `Cc1cccc(NC(=O)c2ccc(F)c(S(=O)(=O)N(C)C3CCCCC3)c2)c1` was -81.6% (active); that for `O=C(CCc1nc2sc3c(c2c(=O)[nH]1)CCCC3)NCC(=O)Nc1ccccc1Br` was -4.74%.

On to `Clc1ccc(-c2cc(COc3ccccc3)no2)cc1Cl`, for which the activity change, negative = inhibition is 0.868%. Consider `O=C(c1ccc2c(c1)N(Cc1ccccc1)C(=O)c1ccccc1S2(=O)=O)N1CCCC1`, for which the activity change, negative = inhibition was -21.3%.

As to `CC1=C(C(=O)OCc2ccc(C)cc2)C(c2ccccc2Cl)CC(=O)N1` (centres undefined), the activity change, negative = inhibition was -36.9%.

`COc1ccccc1-n1c(-c2ccc(C)cc2)cn2c3c(=O)n(C)c(=O)n(C)c3nc12`: the activity change, negative = inhibition was -0.712%. Regarding `O=C(CCc1c[nH]c2ccccc12)NCCOc1ccccc1`, the activity change, negative = inhibition is -2.62%. On to `CCOc1ccc(S(=O)(=O)Nc2ccc3oc4c(c3c2)CC(C)CC4)cc1` (centres undefined), for which the activity change, negative = inhibition was 33.8%. The value for `Cc1ccc(-n2c(=O)c3cccnc3n2CC(=O)Nc2ccccc2C(F)(F)F)cc1C` was -5.4%; that for `O=C1CC(c2ccccc2)=NN1c1ccc([N+](=O)[O-])cc1` was -78% (active); that for `CCOC(=O)C1CCN(c2ncnc3c2c(-c2ccccc2)cn3-c2cccc(C)c2)CC1` was -35.2%. As for `O=C(NC1CCN(Cc2ccccc2)CC1)c1ccc(Cn2c(=O)c3ccccc3n(Cc3cccc(F)c3)c2=O)cc1`, the figure is -15.8%; as for `Cc1nn(C(=O)c2c(F)cccc2F)c(C)c1S(=O)(=O)N1CCOCC1`, 9.99%. On to `Cc1cc(F)ccc1S(=O)(=O)Nc1ccc(C(=O)N(C)Cc2ccco2)cc1`, for which the activity change, negative = inhibition is -17.3%. As to `O=C(CN(Cc1ccccc1)C(=O)CCC(=O)Nc1ccccn1)NCCc1ccccc1`, the activity change, negative = inhibition is 18.2%. Consider `COc1ccc(CNC(=O)CSc2n[nH]c(-c3ccc(F)cc3)n2)cc1`, for which the activity change, negative = inhibition was 19.4%. The value for `COCCCNC(=O)c1c(NC(=O)c2cc(=O)c3cc(C)c(C)cc3o2)sc2c1CCCC2` was 11.5%; that for `CC(C)Cn1c(-c2ccc(S(=O)(=O)N3CCOCC3)cc2)csc1=Nc1cc(Cl)ccc1Cl` was 0.205%; that for `COc1cccc(OCCn2c(-c3ccc(Br)cc3)nc3ccccc3c2=O)c1` was 43%.

As for `CC(=O)Nc1ccc(-c2ccnc3c2CC(C(=O)NC(C)C)O3)cc1` (centres undefined), the activity change, negative = inhibition is -16.6%. The value for `CC(C)(C)c1ccc(Oc2ccc(N)cc2)cc1` was -86.3% (active); that for `Cc1ccc(Cn2c(=O)n(CCCC(=O)NCc3ccccc3Cl)c(=O)c3ccccc32)cc1` was 20.2%; that for `COc1ccc(C)cc1Nc1n[n+](-c2ccccc2)c(-c2cccc(Cl)c2Cl)s1` was 8%. Turning to `CCc1ccc(CNC(=O)c2cc3c(=O)n(CC)c4ccccc4c3s2)cc1`, the activity change, negative = inhibition was -16.1%. With `O=C(NCc1cccnc1)C(=O)NCC(c1cccnc1)N1CCN(c2ccccc2)CC1` (centres undefined), the activity change, negative = inhibition was 5.63%. As for `COc1cccc(NC(=O)N(Cc2cn(C)c3ccccc23)C2CCCCCC2)c1`, the figure is -105% (active); as for `Cc1cc(Cl)ccc1OCC(=O)N(Cc1ccc(N(C)C)cc1)C1CCS(=O)(=O)C1` (centres undefined), 15.4%. The value for `Cc1ccc(Cl)cc1N1CCN(C(=O)c2cnc3c(-c4ccc(F)cc4)c(C)nn3c2C)CC1` was 7.36%; that for `CC1CCCCC1NC(=O)CSc1nnc(N)s1` (centres undefined) was 41.4%; that for `CN(C(=O)CCNC(=O)Cn1ccc2ccccc2c1=O)c1ccc(Br)cc1` was 9.17%. The value for `CCC(=O)N1CCc2cc(S(=O)(=O)NCCC(=O)Nc3cccc(C)c3C)ccc21` was 4.12%.
